Experimental findings from PubChem BioAssay AID1745853 (National Center for Advancing Translational Sciences (NCATS), 2022) are described below.

Common to all, as to test: Primary Screen for Target Class Profiling of Small Molecule Inhibitors of Methyltransferases
Assay [1] addresses Catechol O-methyltransferase (Homo sapiens) (UniProt P21964). To be noted: purified enzyme, MTase-Glo SAH luminescence; at 40 µM; stronger effect = lower value. An excerpt: (§1) PI: Matthew D. Hall Ph.D. and Quinlin M. Hanson Ph.D.
(§2) National Center for Advancing Translational Sciences (NCATS)
(§3) National Institute of Health (NIH), Rockville, MD
(§4) Target class profiling (TCP) is a chemical biology approach amenable to investigating understudied biological targets. TCP is achieved by developing a generalizable assay platform and applying it to screen a curated set of compound libraries against representative members of a target class. Small molecule methyltransferases (SMMTase) are a subclass of methyltransferase that act on metabolites to modulate signaling pathways, metabolize xenobiotics, or balance the available methyl pool. We screened four curated libraries totaling 27,574 unique compounds against the SMMTases nicotinamide N-methyltransferase (NNMT), phenylethanolamine N-methyltransferase (PNMT), histamine N-methyltransferase (HNMT), glycine N-methyltransferase (GNMT), catechol O-methyltransferase (COMT), and guanidinoacetate N-methyltransferase (GAMT). The data generated by this TCP can be leveraged for informed tool molecule development. For example, in the associated publication we identified a chemotype of HNMT-selective inhibitors. Additionally, we identified a putative SMMTase-selective inhibitor with potential as a tool molecule for studying broader methyltransferase biology.
(§5) High-through put screening assays were developed at the National Center for Advancing Translational Science (NCATS) for the enzymes NNMT, PNMT, HNMT, GNMT, COMT, and GAMT. Enzymatic activity was measured as a function of SAM cofactor conversion using the MTase Glo kit (Promega) for all enzymes. All assays were performed in 1536-well format with substrates and SAM concentrations at KM values. Enzyme concentration and assay timing were optimized for 10-20% SAM conversion. Initial screening of 27,574 compounds was done as single-point assays using the highest compound concentration (40 uM). […] These compounds were replated in 11-point dose response and assayed against NNMT, PNMT, HNMT, GNMT, COMT, GAMT, and a counter-assay. The IC50 and efficacy (maximal response) values were determined for each dose-response curve. These values are also accounted for in the area under the curve (AUC) values.
(§6) PROTOCOL TABLE (as described by Inglese J, Shamu CE and Guy RK. 2007)
(§7) SEQUENCE No. (e.g., 1, 2, 3, etc.); […] (e.g., Cells, Incubation, Reagent, etc.); VALUE; DESCRIPTION.
(§8) 1; Reagent; 2 uL; SMMTase Enzyme (2x) in reaction buffer, columns 1- 48.
(§9) 2; Reagent; 1 uL; SAM (4x) in reaction buffer, columns 1-48.
(§10) 3; Controls; 23 nL; DMSO in column 4; sinefungin in DMSO (0 uM - 40 uM) in 7-point 1:2 dilution series (n = 2) in column 2.
(§11) 4; Compounds; 23 nL; Columns 5-48.
(§12) 5; Reagent; 1 uL; Substrate (4x) in reaction buffer, columns 2-48.
(§13) 6; Time; 20-30 min; Incubation.
(§14) 7; Reagent; 1 uL; MTase-Glo reagent (5X), columns 1-48.
(§15) 8; Time; 30 min; Incubation.
(§16) 9; Reagent; 5 uL; MTase-Glo Detection reagent, columns 1-48.
(§17) 10; Time; 30 min; Incubation, luminescence evolution.
(§18) 11; Detection; Luminescence; ViewLux uHTS Microplate Imager (PerkinElmer).
(§19) NOTES (numbers refer to Sequence numbers above)
(§20) 1, 2, 5. White Medium Binding Greiner 1536-well plates (Cat #789175-F, Greiner Bio-One, Monroe, NC); Reaction buffer: 50 mM Tris, pH 8.0, 3 mM MgCl2, 1 mM EDTA, 50 mM NaCl, 1 mM DTT, and 0.1 mg/mL BSA. Evaporation was prevented by covering assay plates with metal lids containing holes to allow gas diffusion.
(§21) 1. Six SMMTase were profiled: HNMT, GNMT, PNMT, COMT, NNMT, GAMT
(§22) 5. The corresponding substrate was used for each enzyme: HNMT - 5.3 uM Histamine; GNMT - >500 uM Glycine; PNMT - 16.2 uM Norephinephrine; COMT - 13.7 uM Norephinephrine; NNMT - 3.8 uM Nicotinamide; GAMT - 2.5 uM Guanidinoacetate.6, 8, 10. Room temperature
(§23) 6. Final reaction conditions: 10 nM COMT, 5 uM SAM, 15 uM norepinephrine, 50 mM Tris, pH 8.0, 3 mM MgCl2, 1 mM EDTA, 50 mM NaCl, 1 mM DTT, and 0.1 mg/mL BSA; refer to tables 2 and S1 for specific timing.
8. […]

Assay [2] addresses Glycine N-methyltransferase (Homo sapiens) (UniProt Q14749). To be noted: purified enzyme, MTase-Glo SAH luminescence; measured here: GNMT inhibition; at 40 µM; stronger effect = lower value.
Description: as §1, §2, §3, §4, §5, §6, §7, §8, §9, §10, §11, §12, §13, §14, §15, §16, §17, §18, §19, §20, §21, §22, §23
8. […]

Assay [3] concerns the target Guanidinoacetate N-methyltransferase (Homo sapiens) (UniProt Q14353). Particulars: purified enzyme, MTase-Glo SAH luminescence; measured here: GAMT inhibition; at 40 µM; stronger effect = lower value.
Description: as §1, §2, §3, §4, §5, §6, §7, §8, §9, §10, §11, §12, §13, §14, §15, §16, §17, §18, §19, §20, §21, §22, §23
8. […]

Assay [4] addresses Histamine N-methyltransferase (Homo sapiens) (UniProt P50135). To be noted: purified enzyme, MTase-Glo SAH luminescence; measured here: HNMT inhibition; at 40 µM; stronger effect = lower value.
Description: as §1, §2, §3, §4, §5, §6, §7, §8, §9, §10, §11, §12, §13, §14, §15, §16, §17, §18, §19, §20, §21, §22, §23
8. […]

Assay [5] concerns the target Nicotinamide N-methyltransferase (Homo sapiens) (UniProt P40261). Particulars: purified enzyme, MTase-Glo SAH luminescence; measured here: NNMT inhibition; at 40 µM; stronger effect = lower value.
Description: as §1, §2, §3, §4, §5, §6, §7, §8, §9, §10, §11, §12, §13, §14, §15, §16, §17, §18, §19, §20, §21, §22, §23
8. […]

The target in assay [6] is Phenylethanolamine N-methyltransferase (Homo sapiens) (UniProt P11086). To be noted: purified enzyme, MTase-Glo SAH luminescence; measured here: PNMT inhibition; at 40 µM; stronger effect = lower value.
Description: as §1, §2, §3, §4, §5, §6, §7, §8, §9, §10, §11, §12, §13, §14, §15, §16, §17, §18, §19, §20, §21, §22, §23
8. […]

Hit rate of the full screen: of about 25,000 compounds, about 970 (3.9%) were called active. Roughly 8% stayed inconclusive and do not appear here. No rule for the calls is given here. This excerpt belongs to a sample that is enriched for actives.
% is scaled to controls: 0 for no effect and ±100 for the full control effect.

Sequence of Phenylethanolamine N-methyltransferase (Homo sapiens) (P11086 whole entry, looked up): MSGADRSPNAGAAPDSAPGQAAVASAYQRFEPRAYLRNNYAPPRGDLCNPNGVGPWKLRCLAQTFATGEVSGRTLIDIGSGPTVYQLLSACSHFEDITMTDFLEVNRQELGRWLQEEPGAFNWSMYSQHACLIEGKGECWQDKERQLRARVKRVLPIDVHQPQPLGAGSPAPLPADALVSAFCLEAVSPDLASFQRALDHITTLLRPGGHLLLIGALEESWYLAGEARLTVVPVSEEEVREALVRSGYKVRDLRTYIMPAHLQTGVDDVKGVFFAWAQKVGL
Sequence of Catechol O-methyltransferase (Homo sapiens) (P21964 whole entry, looked up): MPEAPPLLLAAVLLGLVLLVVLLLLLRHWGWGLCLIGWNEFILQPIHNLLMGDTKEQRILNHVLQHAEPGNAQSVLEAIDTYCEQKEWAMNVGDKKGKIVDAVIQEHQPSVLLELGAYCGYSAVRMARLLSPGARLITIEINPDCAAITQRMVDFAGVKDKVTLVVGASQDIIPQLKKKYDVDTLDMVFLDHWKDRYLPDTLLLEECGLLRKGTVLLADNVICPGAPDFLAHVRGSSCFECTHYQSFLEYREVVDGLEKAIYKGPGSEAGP
Sequence of Glycine N-methyltransferase (Homo sapiens) (Q14749 whole entry, looked up): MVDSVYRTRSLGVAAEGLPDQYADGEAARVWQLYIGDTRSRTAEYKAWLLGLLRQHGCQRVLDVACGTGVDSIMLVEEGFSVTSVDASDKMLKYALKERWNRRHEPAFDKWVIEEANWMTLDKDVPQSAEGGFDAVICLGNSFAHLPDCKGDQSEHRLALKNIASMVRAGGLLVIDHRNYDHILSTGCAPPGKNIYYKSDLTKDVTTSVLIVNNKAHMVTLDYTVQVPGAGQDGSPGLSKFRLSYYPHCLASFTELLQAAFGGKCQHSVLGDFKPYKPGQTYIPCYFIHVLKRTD
Sequence of Nicotinamide N-methyltransferase (Homo sapiens) (P40261 whole entry, looked up): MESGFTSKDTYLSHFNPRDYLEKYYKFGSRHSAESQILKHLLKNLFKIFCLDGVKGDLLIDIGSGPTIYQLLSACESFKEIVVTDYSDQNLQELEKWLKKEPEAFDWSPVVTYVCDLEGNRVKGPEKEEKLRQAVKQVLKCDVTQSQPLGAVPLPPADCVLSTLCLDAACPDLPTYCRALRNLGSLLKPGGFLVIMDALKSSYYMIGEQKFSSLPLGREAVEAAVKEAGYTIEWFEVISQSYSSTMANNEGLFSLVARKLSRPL
Sequence of Histamine N-methyltransferase (Homo sapiens) (P50135 whole entry, looked up): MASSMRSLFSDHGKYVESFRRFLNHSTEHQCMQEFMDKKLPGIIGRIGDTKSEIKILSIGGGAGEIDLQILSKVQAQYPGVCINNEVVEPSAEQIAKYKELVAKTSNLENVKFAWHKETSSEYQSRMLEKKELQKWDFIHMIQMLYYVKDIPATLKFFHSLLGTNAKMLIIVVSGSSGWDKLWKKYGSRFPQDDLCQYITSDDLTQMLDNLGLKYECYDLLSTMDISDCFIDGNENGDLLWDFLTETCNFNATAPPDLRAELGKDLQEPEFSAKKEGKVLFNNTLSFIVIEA

Turning to `CO[C@H]1C[C@H](O[C@H]2CC[C@]3(CO)[C@H]4CC[C@]5(C)[C@@H](C6=CC(=O)OC6)CC[C@]5(O)[C@@H]4CC[C@]3(O)C2)O[C@H](C)[C@H]1O`, the activity change, negative = inhibition was -8.57% (inactive) in assay [1]; -6.2% in assay [2]; -5.89% in assay [3]; -0.519% in assay [4]; -17.6% in assay [5]; -14.3% in assay [6].
Turning to `COC1CC(O[C@H]2CC[C@@]3(C)C(CCC4C3CC[C@]3(C)[C@@H](C5=CC(=O)OC5)CC[C@]43O)C2)OC(C)C1O` (stereo not given in full), the activity change, negative = inhibition in assay [1] was -9.86% (inactive); in assay [2] it was -6.87%; in assay [3], -29.4%; in assay [4], 1.18%; in assay [5] it was -27.7%; in assay [6], -12.7%.
`CN(C)c1ccc(C2c3cccn3-c3ccccc3CN2C(=O)Nc2ccccc2)cc1` (stereo not given): the activity change, negative = inhibition was -1.13% (inactive) in assay [1]; 1.96% in assay [2]; -0.001% in assay [3]; -8% in assay [4]; -4.78% in assay [5]; -1.52% in assay [6].
As to `C[C@H]1O[C@@H](O[C@H]2CC[C@]3(CO)C4CC[C@]5(C)[C@@H](C6=CC(=O)OC6)CC[C@]5(O)[C@@H]4CC[C@H]3C2)[C@H](O)[C@H](O)[C@@H]1O[C@@H]1O[C@H](CO)[C@@H](O)[C@H](O)[C@H]1O` (stereo not given in full), the activity change, negative = inhibition is -91.7% (active) in assay [1]; -5.56% in assay [2]; -4.58% in assay [3]; -5.35% in assay [4]; -16% in assay [5]; 0.37% in assay [6].
For the compound `COC(=O)c1ccccc1NC(=O)N1Cc2ccccc2-n2cccc2C1c1ccccc1Cl` (stereo not given), the activity change, negative = inhibition in assay [1] was 3.56% (inactive); in assay [2] it was 11.4%; in assay [3], 3.31%; in assay [4] it was 5.36%; in assay [5], 0.178%; in assay [6] it was 5.41%.
For the compound `CCc1ccc(C2c3cccn3-c3ccccc3CN2C(=O)Nc2cc(C)cc(C)c2)cc1` (stereo not given), the activity change, negative = inhibition is 5.19% (inactive) in assay [1]; 9.8% in assay [2]; 0.9% in assay [3]; 2.8% in assay [4]; 4.04% in assay [5]; 7.84% in assay [6].
As for `COc1cccc(CC(=O)N2CCCCCC2CN2CCCC2)c1` (stereo not given), the activity change, negative = inhibition was 3.61% (inactive) in assay [1]; -1.59% in assay [2]; -5.27% in assay [3]; -5.48% in assay [4]; -4.35% in assay [5]; 0.866% in assay [6].
In the case of `CCc1ccccc1NC(=O)N1Cc2ccccc2-n2cccc2C1c1ccccc1Cl` (stereo not given), the activity change, negative = inhibition was -0.522% (inactive) in assay [1]; 4.4% in assay [2]; 3.52% in assay [3]; -2.61% in assay [4]; 1.65% in assay [5]; 1.03% in assay [6].
Consider `COc1cccc([C@H]2CN(c3cc(C)nc(N)n3)[C@@H]3C4CCN(CC4)[C@H]23)c1`, for which the activity change, negative = inhibition in assay [1] was -2.54% (inactive); in assay [2], -5.12%; in assay [3], -8.6%; in assay [4], -24.3%; in assay [5], -8.14%; in assay [6] it was -9.36%.
In the case of `NCC(O)c1ccc(O)cc1` (stereo not given), the activity change, negative = inhibition in assay [1] is 3.68% (active); in assay [2], -1.52%; in assay [3], 3.17%; in assay [4] it was -74.4%; in assay [5], -9.18%; in assay [6] it was 11.4%.
Consider `CN(C)c1ccc(C2c3cccn3-c3ccccc3CN2C(=O)NCc2ccccc2)cc1` (stereo not given), for which the activity change, negative = inhibition in assay [1] is 0.57% (inactive); in assay [2], 0.802%; in assay [3] it was 6.24%; in assay [4] it was -5.35%; in assay [5], -6.61%; in assay [6], -0.417%.
On to `CC(=O)Nc1ccc(-c2ccc3n(c2=O)C[C@H]2C[C@@H]3CN(C3CCN(C)CC3)C2)cc1`, for which the activity change, negative = inhibition was -5.08% (inactive) in assay [1]; -3.31% in assay [2]; -2.09% in assay [3]; -19.5% in assay [4]; -9.65% in assay [5]; 8.92% in assay [6].
For `CCC1c2cccn2-c2ccccc2CN1C(=O)Nc1cccc(C)c1C` (stereo not given), the activity change, negative = inhibition in assay [1] is 2.68% (inactive); in assay [2] it was -0.789%; in assay [3], 3.87%; in assay [4] it was -2.49%; in assay [5], -4.56%; in assay [6], 2.16%.
`C#C[C@]1(O)CC[C@H]2[C@@H]3CC[C@H]4Cc5nc6nc7ccccc7n6cc5C[C@]4(C)[C@H]3CC[C@@]21C`: the activity change, negative = inhibition in assay [1] is -23.3% (active); in assay [2], -13.8%; in assay [3], -29.6%; in assay [4] it was -17.3%; in assay [5], -52.4%; in assay [6] it was -33.3%.
`COCC1CN(Cc2ccsc2)CC12CCNCC2` (stereo not given): the activity change, negative = inhibition is -8.14% (inactive) in assay [1]; -4.38% in assay [2]; -6.87% in assay [3]; -9.72% in assay [4]; -11.7% in assay [5]; -11.5% in assay [6].
